Assay outcomes: PubChem BioAssay, The Scripps Research Institute Molecular Screening Center
DAX1 inh-1 = DAX1 (NR0B1) inhibitors on StAR promoter, primary screen, cell-based, luminescence, SF-1 (NR5A1), full-length DAX-1. HEK293T StAR-luciferase reporter, SF-1/DAX-1 repression relief. inhibition, % at 6.8 µM. 1.1% of 370,000 active;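 active means inhibition above the mean over all tested compounds plus 3 SD, cut at about 3.6% in these data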;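 further: 0% = DAX-1 cells with DMSO and 100% = cells lacking DAX-1 with DMSO; higher inhibition means more luminescence from relief of DAX-1 repression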
hcDAF-12 act = H. contortus DAF-12 nuclear receptor activators, primary screen, cell-based, luminescence, HEK293, lit1-tk-luc reporter; HEK293 hcDAF-12 lit1-tk-luc reporter; 0% DMSO, 100% Δ7-dafachronic acid; activation, % at 6.8 µM; 1.4% of 370,000 active;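 active means activation above the mean of all tested compounds plus 3 SD, cut at about 5.5% in these data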;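 further: 100% = response to 3 µM Δ7-dafachronic acid high control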
hgDAF12 agonist = H. glycines DAF-12 receptor agonists, primary screen, cell-based, luminescence, HEK293, GAL4 fusion, UAS-luciferase; 1.8% of 370,000 active; HEK293 GAL4-hgDAF12 UAS-luciferase reporter, agonist luminescence; normalized to butyrate control; Nuclear hormone receptor DAF-12 (Heterodera glycines), GAL4 fusion; activation, % at 6.8 µM;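 active means activation above a cutoff set at the mean of all screened compounds plus 3 SD, cut at about 10% in these data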;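 further: 0% = DMSO wells and 100% = sodium butyrate wells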
ssDAF12 agonist = S. stercoralis DAF-12 nuclear receptor activators, primary screen, cell-based, luminescence, HEK293, GRIP1 co-expression, lit1-tk-luc. Nuclear hormone receptor DAF-12 (Strongyloides stercoralis). HEK293 ssDAF-12/GRIP1 lit1-tk-luc reporter; % of 3 µM dafachronic acid response. activation, % at 6.8 µM. 1% of 370,000 active. AID 652126, 2013;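 active means activation above the mean over all tested compounds plus 3 SD, cut at about 0.9% in these data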;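 further: 0% = DMSO-only wells and 100% = 3 µM delta7-dafachronic acid wells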
DAX1 inh-2 = DAX1 (NR0B1) inhibitors, primary screen, cell-based, HEK293, Gal4-DAX1, luciferase luminescence. inhibition, % at 6.75 µM. 0.99% of 340,000 active. HEK293 Gal4-DAX1 luciferase reporter;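 active means inhibition above the mean over all tested compounds plus 3 SD, cut at about 4.2% in these data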;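 further: 0% = DAX1-transfected cells with DMSO and 100% = empty-vector control cells with DMSO; inhibition shows as a rise in luminescence from relieved DAX1 repression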
Target sequence (P51843 207-470 limits assumed): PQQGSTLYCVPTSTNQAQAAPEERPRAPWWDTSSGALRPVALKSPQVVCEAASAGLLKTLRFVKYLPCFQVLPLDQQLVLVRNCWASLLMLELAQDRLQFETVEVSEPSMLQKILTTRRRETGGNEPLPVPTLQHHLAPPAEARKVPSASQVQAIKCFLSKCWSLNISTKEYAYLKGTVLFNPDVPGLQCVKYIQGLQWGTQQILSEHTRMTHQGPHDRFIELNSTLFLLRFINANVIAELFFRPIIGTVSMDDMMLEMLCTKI
LXR ag = LXR agonists, Gal4 luciferase reporter, confirmation, counter-screen for hcDAF-12 agonist project, cell-based, luminescence, HEK293, H. contortus campaign; activation, % at 6.8 µM; AID 743027, 2013; shares compounds with hcDAF-12 act; HEK293 Gal4-LXR tk-luc reporter, 24 h; normalized: DMSO 0%, positive control 100%; 3,400 tested, under 10 active;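 active means mean percent activation of the reporter above a cutoff set as the average over tested compounds plus their standard deviation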
hcDAF12 ag = H. contortus DAF-12 receptor agonists, confirmation, cell-based, luminescence, HEK293, lit1-tk-luc, triplicate. shares compounds with hcDAF-12 act. HEK293 hcDAF-12 lit1-tk-luc reporter; % of Δ7-dafachronic acid response. activation, % at 6.8 µM. 61% of 3,400 active. AID 743032, 2013;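 active means mean activation across triplicate tests above the threshold derived from the earlier primary screen, cut at about 5.5% in these data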;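 further: 0% = DMSO only wells and 100% = 3 µM Δ7-dafachronic acid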
hgDAF12 ag = H. glycines DAF-12 receptor agonists, confirmation, cell-based, luminescence, HEK293, GAL4-LBD fusion; shares compounds with hgDAF12 agonist; HEK293 GAL4-hgDAF12 luciferase reporter, agonist mode; percent of butyrate response; activation, % at 6.8 µM; 80% of 3,300 active; AID 743050, 2013;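 active means mean activation over triplicate wells above the hit cutoff derived from the earlier primary screen, cut at about 11% in these data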;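 further: 0% = DMSO low control and 100% = 2 mM sodium butyrate high control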
LXRb DAF12 ctr = LXR agonists, Gal4 luciferase reporter, confirmation, counter-screen for hgDAF-12 agonist project, cell-based, luminescence, HEK293, H. glycines campaign; shares compounds with hgDAF12 agonist; activation, % at 6.8 µM; 3,300 tested, under 10 active; AID 743051, 2013; 24 h;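 active means mean activation of the triplicate above a set limit carried over from the primary screen, none filed active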
* = called active by the depositor; x = no result given. Hits are enriched below; roughly 4.1% of the tested compounds scored in any of these assays.

SMILES | DAX1 inh-1 | hcDAF-12 act | hgDAF12 agonist | ssDAF12 agonist | DAX1 inh-2 | LXR ag | hcDAF12 ag | hgDAF12 ag | LXRb DAF12 ctr
COc1ccc(-c2csc(-n3cccn3)n2)cc1 | 2.2 | 7.0* | 14.1* | 0.0 | 3.8 | 0.5 | 4.5 | 18.2* | 1.0
CN(C)S(=O)(=O)c1ccc(C(=O)Nc2ccc3c(c2)CCC3)cc1 | -0.3 | 0.3 | 0.9 | -1.1 | -0.1 | x | x | x | x
Nc1c(C(=O)NCC(O)c2ccccc2)cnn1-c1ccccc1 (stereo not given) | 3.5 | 6.6* | 18.1* | -0.2 | x | 0.7 | 6.2* | 14.3* | 0.3
CN1CCCC1CCNc1ccc2oc3ccccc3c(=O)c2c1 (stereo not given) | 2.1 | 2.6 | 7.8 | 0.0 | x | x | x | x | x
CCC/C(=N/NC(=O)c1cccc(Cl)c1)c1ccccc1 | 1.9 | 2.6 | 16.6* | -0.5 | 0.1 | x | x | 0.2 | 0.0
CCOC(=O)c1nn(-c2ccccc2)cc1O | 1.0 | 1.1 | 0.2 | -0.7 | 0.6 | x | x | x | x
CC(C)[C@@H](CO)NC(=O)c1ccc2c3n(nc2c1)-c1ccccc1CO3 | 2.6 | 5.2 | 9.7 | 0.3 | -1.2 | x | x | x | x
CC1CC1C(=O)N1CCC(Oc2cccnc2)CC1 (stereo not given) | 0.2 | -3.2 | -4.5 | -1.5 | x | x | x | x | x
Cc1ccccc1-c1ccc2c(c1)[C@@H]1C[C@H](N(C)CC3CCCCC3)[C@H]([C@H](C)O)CN1CC2 | -0.1 | 0.3 | 3.6 | -0.5 | x | x | x | x | x
O=C(NCC1CCN(C(=O)C(=O)c2cccs2)CC1)c1ccc2ccccc2c1 | -2.6 | -3.4 | 0.8 | -1.6 | x | x | x | x | x
COC(=O)[C@@H](Cc1c[nH]c2ccccc12)NC(=O)c1ccc2c(c1)OCO2 | 1.2 | 13.0* | 15.8* | 3.2* | 3.6 | 1.0 | 7.9* | 17.9* | 0.7
C=CCN1C(=O)[C@H](CC(=O)NCC2CCCCC2)[C@@]2(C(=O)OCC)CCCC=C12 | -0.8 | -2.2 | -4.2 | -1.2 | x | x | x | x | x
COc1ccc(Cc2c(-c3ccc(F)cc3)nc3ccc(Br)cn23)c(C)c1 | 0.2 | 2.4 | 13.6* | 0.4 | x | x | x | 7.6 | 0.4
Cc1ccc(Cc2c(-c3ccc(F)cc3)nc3ccc(Br)cn23)cc1 | 1.1 | 1.9 | 6.0 | -0.8 | x | x | x | x | x
CCCCN(C)C(=O)c1cn(C(C)c2ccccc2)nn1 (stereo not given) | 0.1 | -0.5 | 2.9 | -1.4 | x | x | x | x | x
CCCOc1ccc(-c2nc(OC)c3ccccc3n2)cc1 | 4.1* | 15.9* | 17.4* | 2.6* | 1.4 | -0.2 | 3.9 | 3.5 | 0.1
c1ccc(OCCSc2nnnn2-c2ccccc2)cc1 | 2.6 | 4.0 | 16.0* | 0.2 | 1.6 | x | x | 19.4* | 0.8
